Assay results taken from PubChem BioAssay (NCATS).
Inconclusive results are not listed. A call without a number means that no potency is given here. Unmarked numbers belong to inactive results. Active and inactive are the calls of the source. The call rests on the fitted dose curve; in most records, active means well fitted curve in the direction sought with a large enough effect; inconclusive means small, poorly fitted or top-dose-only effect, or another doubt; inactive means no such curve, though single readings can be large; an effect the other way counts as inactive or inconclusive.

Key:
[1] = biological target: Cellular tumor antigen p53 (Homo sapiens) (UniProt P04637); test: Primary qHTS for small molecule compounds that upregulate eGFP-tagged delta133p53alpha (in N-terminal) cells. (AID 2060322); conditions: NCI-H358 eGFP-delta133p53alpha fluorescence, 24 h; activation: hits give high values; further: nearly all actives have a fitted effect of over 75% in size; further: potency means the concentration at half of the fitted maximal effect
Sequence of Cellular tumor antigen p53 (Homo sapiens) (P04637 whole entry, looked up): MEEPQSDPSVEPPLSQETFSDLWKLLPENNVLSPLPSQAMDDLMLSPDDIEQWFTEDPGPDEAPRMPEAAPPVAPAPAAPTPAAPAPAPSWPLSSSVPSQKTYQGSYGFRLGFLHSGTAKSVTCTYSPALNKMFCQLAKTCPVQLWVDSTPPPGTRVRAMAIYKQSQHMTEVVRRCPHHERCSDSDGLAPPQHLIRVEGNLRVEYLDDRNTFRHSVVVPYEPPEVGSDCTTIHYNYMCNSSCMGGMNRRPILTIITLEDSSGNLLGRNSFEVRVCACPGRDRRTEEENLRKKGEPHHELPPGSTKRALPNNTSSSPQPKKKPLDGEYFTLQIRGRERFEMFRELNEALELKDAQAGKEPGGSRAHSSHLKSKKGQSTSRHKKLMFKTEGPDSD
Outline: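 NCI-H358 cells pre-induced 24 h with 10 ng/ml doxycycline to express N-terminal eGFP-delta133p53alpha, then dosed 24 h at 37C without doxycycline; fixed, Hoechst-stained, GFP intensity by laser scanning cytometry, normalized to DMSO (0%) and 57.5 uM 5-azacytidine (100%).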

[2] = biological target: Aldehyde dehydrogenase, mitochondrial (Homo sapiens) (UniProt P05091); test: qHTS for Inhibitors of the Aldehyde Dehydrogenase Family (ALDH2) Primary screen (AID 2061308); conditions: ALDH2 enzyme inhibition qHTS, 1536-well; series mostly up to 56 µM; further: nearly all actives have a fitted effect of over 55% in size
[3] = biological target: Retinaldehyde dehydrogenase 3 (Homo sapiens) (UniProt P47895); test: qHTS for Inhibitors of the Aldehyde Dehydrogenase Family (ALDH1A3) Primary screen (AID 2061315); conditions: ALDH inhibition qHTS; series mostly up to 56 µM

Compound | Potency [1] | Potency [2] | Potency [3] | activation [1] [%] | activity change, negative = inhibition [2] | activity change, negative = inhibition [3]
COc1cc(NC(=O)c2cccc(-n3cc(NC(=O)Nc4cccc(C)c4)cn3)c2)cc(OC)c1OC | 23.9 µM (active) | inactive | inactive | – | – | –
COC(=O)C1=CO[C@@H](O[C@@H]2O[C@H](CO)[C@@H](O)[C@H](O)[C@H]2O)[C@@H]2C(C)CC(=O)[C@]12O (stereo not given in full) | – | inactive | inactive | 1.79 | – | –
COC(=O)c1ccnc(-c2cc(C(=O)NCCc3ccccc3)ccn2)c1 | – | inactive | inactive | 3.67 | – | –
CC(C)(O)C1CC=C(C(=O)OC[C@H]2O[C@@H](Oc3cc(C(=O)O)cc(O)c3O)[C@H](O)[C@@H](O)[C@@H]2O)CC1 (stereo not given in full) | – | inactive | inactive | -22.1 | – | –
COC1CC(O[C@H]2CC[C@@]3(C)C(CCC4C3[C@H](OC(C)=O)[C@@H](OC(=O)/C=C/c3ccccc3)[C@]3(C)C(C(C)=O)CC[C@]43O)C2)OC(C)C1OC1CC(OC)C(OC2CC(OC)C(OC3OC(C)C(OC4OC(CO)C(O)C(O)C4O)C(OC)C3O)C(C)O2)C(C)O1 (stereo not given in full) | – | – | – | -13 | 6.42% [at 11.2 µM] | 5.71% [at 11.2 µM]
CC1CCC2(C=O)C(CO)=CCCC2C1(C)CC(=O)O (stereo not given) | – | inactive | inactive | -0.763 | – | –
COC(=O)CCC1(C)C(C(C)(C)O)C(O)CC2(C)Oc3c(C)c4c(c(OC)c3CC21)C(=O)OC4 (stereo not given) | – | inactive | inactive | -3.82 | – | –
C=C(C)C1CC2(CO)C(=CC1=O)CCC(O)C2C (stereo not given) | – | inactive | inactive | -4.58 | – | –
CC(C)(C)c1cc(CN2CCN(CC(O)c3ccc(Cl)cc3)CC2)cc(C(C)(C)C)c1O (stereo not given) | – | inactive | inactive | -0.477 | – | –
COC(=O)CC[C@@H](C)C1CCC2C3CCC4C[C@H](OC(C)=O)CCC4(C)C3C[C@H](O)C21C (stereo not given in full) | – | inactive | inactive | 3.67 | – | –
COC(=O)CC(O)C1OC(c2ccccc2)C(O)C1O (stereo not given) | – | inactive | inactive | -2.29 | – | –
C=CC(C)(C)c1[nH]c2ccccc2c1C[C@@H]1NC(=O)[C@H](Cc2c[nH]c3ccccc23)NC1=O | – | inactive | inactive | 6.25 | – | –
CC(C)CC1NC(=O)C(C)NC(=O)C(CC(C)C)OC(=O)CCCNC1=O (stereo not given) | – | inactive | inactive | -2.68 | – | –
CO[C@H]1O[C@@H]2O[C@]3(C)CC[C@H]4[C@H](C)CC[C@@H]([C@H]1C)[C@@]24OO3 | – | inactive | inactive | 10.3 | – | –
C[C@@H]1O[C@@H](O[C@H]2[C@H](O)[C@@H](O)[C@H](OC[C@H]3O[C@@H](OC(=O)[C@]45CCC(C)(C)C[C@H]4C4=CCC6[C@@]7(C)CC[C@H](O[C@@H]8OC[C@H](O)[C@H](O[C@@H]9O[C@H](CO)[C@@H](O)[C@H](O)[C@H]9O)[C@H]8O)[C@@](C)(CO)C7CC[C@@]6(C)[C@]4(C)CC5)[C@H](O)[C@@H](O)[C@@H]3O)O[C@@H]2CO)[C@H](O)[C@H](O)[C@H]1O (stereo not given in full) | – | – | – | -10.7 | 1.57% [at 11.2 µM] | 14.6% [at 11.2 µM]
CC(C)(O[C@@H]1O[C@H](CO)[C@@H](O)[C@H](O)[C@H]1O)C(OC(=O)/C=C\c1ccc(O)cc1)C(=O)OCc1ccc(O[C@@H]2O[C@H](CO)[C@@H](O)[C@H](O)[C@H]2O)cc1 (stereo not given in full) | – | inactive | inactive | -8.4 | – | –
C=C(C)[C@@H]1CC[C@](C)(O)[C@@H](OC(=O)c2ccccc2)C1 | – | inactive | inactive | -15.2 | – | –
C=C1C(=O)O[C@@H]2C[C@H](C)C3=CC(=O)[C@H](O)[C@@]3(C)C[C@H]12 | 30.1 µM (active) | inactive | inactive | – | – | –
C=C1OC2CC(C(=O)O)C=CC2NC1=O (stereo not given) | – | inactive | inactive | -19.8 | – | –
CCOC(=O)c1c(C)nn(-c2cccc([N+](=O)[O-])c2)c1C | – | inactive | inactive | -9.67 | – | –
O=C1CCC(=O)N(O)CCCCCNC(=O)CCC(=O)N(O)CCOCCNC(=O)CCC(=O)N(O)CCCCCN1 | – | inactive | inactive | -16.8 | – | –
CC(C)CNC(=O)/C=C/CCCCc1ccc2c(c1)OCO2 | – | inactive | inactive | 10.7 | – | –
CC(C)c1ccc2c(c1)C(O)CC1C(C)(C(=O)O)CCCC21C (stereo not given) | – | inactive | inactive | -6.11 | – | –
CC(C)(C)NS(=O)(=O)c1cncc(-c2cc(F)c3nc(N)nn3c2)c1 | – | inactive | inactive | 5.36 | – | –
O=C1Nc2ccccc2C(O)(c2ccccc2)C1O (stereo not given) | – | inactive | inactive | 0.763 | – | –
CCCOc1ccc(S(=O)(=O)N2CCN(CCO)CC2)cc1-c1nc2c(CCC)cn(CC)c2c(=O)[nH]1 | – | inactive | inactive | -0.893 | – | –
Cc1c(C(=O)NCCCO)cnn1-c1nc(-c2cccc(C(F)(F)F)c2)cs1 | 9.53 µM (active) | inactive | inactive | – | – | –
CC1=C2CC(=O)C(C)CC/C=C(\C)CC2(O)OC1=O (stereo not given) | – | inactive | inactive | -1.53 | – | –

Compound | Potency [1] | Potency [2] | Potency [3] | activation [1] [%] | activity change, negative = inhibition [2] | activity change, negative = inhibition [3]
CC1=C2CC(=O)C(C)CC/C=C(\C)CC2OC1=O (stereo not given) | – | inactive | inactive | 8.93 | – | –
CC(=O)O[C@H]1C[C@@]2(C)[C@@H](C[C@@H](O)[C@H]3[C@@]4(C)CC[C@@H](O)[C@@H](C)[C@@H]4CC[C@@]32C)/C1=C(\CCC=C(C)C)C(=O)O | – | inactive | inactive | 9 | – | –
COc1cc(O)cc(/C=C/c2cccc(O)c2)c1 | – | inactive | inactive | -8.93 | – | –
CC1(C)CC2C(O)C3=C(CC(C)(O)C2C1)C(=O)OC3O (stereo not given) | – | inactive | inactive | 1.79 | – | –
CC(C)C(C(=O)N(C)C(C)C(N)=O)N(C)C(=O)C1CCCN1C(=O)/C=C/C=C/C(O)C(C)O (stereo not given) | – | inactive | inactive | -23.7 | – | –
OC[C@H]1O[C@@H](Oc2ccc3c(c2)OC[C@H]2c4cc5c(cc4O[C@@H]32)OCO5)[C@H](O)[C@@H](O)[C@@H]1O | – | inactive | inactive | -13.7 | – | –
C=CC(C)(CC/C=C(\C)C(=O)OC[C@H]1O[C@@H](OC(C)(C=C)CC/C=C(\C)C(=O)O[C@H]2[C@H](O)[C@@H](O)[C@H](OC(C)(C=C)CC/C=C(\C)C(=O)O)O[C@@H]2CO)[C@H](O)[C@@H](O)[C@@H]1O)O[C@@H]1O[C@H](CO)[C@@H](O)[C@H](O)[C@H]1O (stereo not given in full) | – | inactive | inactive | -9.16 | – | –
CCC1CC2C(C)=CC3CCCCC3C2(C)C2(OC(=O)C(C)(O)OC2=O)O1 (stereo not given) | – | inactive | inactive | -16 | – | –
C=C1CC2C(C)(CCC(=O)O)C(C(C)(C)O)CCC2(C)C2C(=O)OC(C)(C(=O)OC)C(=O)C12C (stereo not given) | – | inactive | inactive | 10.7 | – | –
C=C1CCC2C(C)(C(=O)O)CCCC2(C)C1CC/C(=C\CO)CO (stereo not given) | – | inactive | inactive | 3.57 | – | –
CC(O)/C=C/C1(O)C(C)C(O[C@@H]2O[C@H](CO)[C@@H](O)[C@H](O)[C@H]2O)C(O)CC1(C)C (stereo not given in full) | – | inactive | inactive | -10.7 | – | –
CO[C@@]12CC3[C@@H]([C@@H](O)[C@@H](OC(C)=O)C4[C@](C)(COC(C)=O)CCC[C@]34C)[C@@H](C)C1=CC(=O)O2 (stereo not given in full) | – | inactive | inactive | -3.05 | – | –
C=C1C(=O)O[C@@H]2[C@H]1CCC(C)=C(CCC(=O)O)[C@@]2(C)O | – | inactive | inactive | -18.3 | – | –
C/C=C/C=C/C(=O)OC1CC/C=C/C(O)C(O)C(CCC)OC1=O (stereo not given) | – | inactive | inactive | -12.2 | – | –
COC(=O)CC1(O)C(=O)Nc2ccccc21 (stereo not given) | – | inactive | inactive | -1.79 | – | –
CC(=O)O[C@@H]1C(=O)C(C)=C(CCC(C)CC(=O)O)[C@@]2(C)CCCC(C)(C)C12 (stereo not given in full) | – | inactive | inactive | 0.893 | – | –
CC1C(=O)CC2C3C(O)CC(C(=O)O)C12CC3(C)C (stereo not given) | – | inactive | inactive | 1.53 | – | –
CC1OC(OCC2OC(OC3CCC4(C)C(CCC5(C)C4CC=C4C6CC(C)(C)CCC6(C(=O)OC6OC(CO)C(O)C(O)C6O)CCC45C)C3(C)CO)C(O)C(O)C2O)C(O)C(O)C1O (stereo not given) | – | inactive | inactive | -9.92 | – | –
CC1=C2[C@@H]([C@H](C)CC[C@H]2/C=C(\C)C(=O)O)[C@H](O)C1 | – | inactive | inactive | -10.7 | – | –
CCCC1=CC2=C(CO1)C(=O)C(C)(O)C(OC(=O)c1c(C)cc(OC)cc1O)C2 (stereo not given) | – | inactive | inactive | -1.53 | – | –
COc1cc2ncnc(Nc3ccc(F)c(Cl)c3)c2cc1O | – | inactive | inactive | 25.7 | – | –
O=C(O[C@@H]1O[C@H](CO)[C@@H](O)[C@H](O)[C@H]1O)c1ccccc1 | – | inactive | inactive | -9.82 | – | –
CC(=O)O[C@H]1CC2C(COC(=O)CC(C)C)=CO[C@@H](OC(=O)CC(C)C)C2[C@]12CO2 (stereo not given in full) | 10.4 µM (active) | inactive | inactive | – | – | –
Cc1cccc(N2CCN(C(=O)c3cc(S(=O)(=O)N(C)C)ccc3N3CCCC3)CC2)c1C | – | inactive | inactive | -4.33 | – | –
CN1CCN(Cc2ccc(-c3cnc4[nH]cc(-c5ccc6[nH]ccc6c5)c4c3)cc2)CC1 | 23.9 µM (active) | inactive | inactive | – | – | –
O=C(c1ccccn1)N(Cc1cccs1)C1(C(=O)NC2CCCCC2)CCCCC1 | – | inactive | inactive | -1.67 | – | –
C=CCc1cc(OC)c(OC(C)C(O)c2ccc(O)c(OC)c2)c(OC)c1 (stereo not given) | – | inactive | inactive | 4.46 | – | –
